AMPAR-TARP mod: GluA2-stargazin AMPA receptor complex modulation; 3.5% of 40,000 active; HEK293 GluA2+stargazin, membrane potential dye (FDSS), glutamate EC50; hits were called plate by plate, in both directions; calls only at 30 µM;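 active = any of four per-well response measures lying three or more SD from its plate-wide compound average, in either direction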
GIRK2 act: GIRK2 channel activators by thallium flux | P48051 | activation (% efficacy), % for hits at 37.5 µM | HEK293 GIRK2/NPY4 cells, thallium flux fluorescence | 34,000 tested, under 10 active;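 active = primary screen hit, no activity in plain HEK293 cells, and in GIRK2-only cells above 5% efficacy rising with concentration; inactive = the rest, including fluorescent compounds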;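 also: efficacy is normalized control-subtracted fluorescence 15 s after thallium addition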
Target sequence (P48051 whole entry, looked up): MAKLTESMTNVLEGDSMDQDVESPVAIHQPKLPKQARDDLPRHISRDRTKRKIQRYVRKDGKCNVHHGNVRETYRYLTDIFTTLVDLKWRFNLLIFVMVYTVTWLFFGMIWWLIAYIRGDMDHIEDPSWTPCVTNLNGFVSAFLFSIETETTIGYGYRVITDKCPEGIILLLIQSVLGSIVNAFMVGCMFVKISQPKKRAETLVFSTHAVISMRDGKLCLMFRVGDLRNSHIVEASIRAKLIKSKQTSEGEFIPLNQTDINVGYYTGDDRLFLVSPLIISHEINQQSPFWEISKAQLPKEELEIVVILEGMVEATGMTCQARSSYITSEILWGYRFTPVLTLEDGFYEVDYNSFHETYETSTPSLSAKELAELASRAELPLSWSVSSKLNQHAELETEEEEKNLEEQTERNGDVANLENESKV
Of the large screens only hits and unclear results are named; the others gave an inactive call. Many of the other results were omitted from the sample, so hits are more common in it than they were.

COC(=O)Cc1c(C)c2ccc(OCC(=O)c3ccc(F)cc3)cc2oc1=O	AMPAR-TARP mod active (no result: GIRK2 act)
O=c1ccc(-c2cccs2)nn1CCCNS(=O)(=O)c1cccc(C(F)(F)F)c1	AMPAR-TARP mod active
COc1cc([N+](=O)[O-])ccc1NC(=O)c1ccc(=O)n(Cc2ccccc2)c1	AMPAR-TARP mod active
CC(=O)C(C)n1c(-c2ccccc2)cn2c3c(=O)n(C)c(=O)n(C)c3nc12 (stereo not given)	none
Cc1ccc(NS(=O)(=O)c2c(C)cc(C)c(N(C)S(C)(=O)=O)c2C)cc1	none (no result: GIRK2 act)
NC(=O)c1ccc(NC(=O)CN2C(=O)c3ccccc3S2(=O)=O)cc1	none
Cc1ccccc1Cn1cc(C(=O)Nc2c(C)cccc2C)ccc1=O	AMPAR-TARP mod active
CC(CCc1ccccc1)NC(=O)Cc1csc(Nc2ccccc2)n1 (stereo not given)	AMPAR-TARP mod active
COc1cc([N+](=O)[O-])ccc1NC(=O)c1ccc(=O)n(Cc2ccccc2F)c1	AMPAR-TARP mod active
Cc1cc(C(=O)N(Cc2ccccn2)c2nc3c(C)c(Cl)ccc3s2)on1	none
O=C(CC1Sc2ccc(C(F)(F)F)cc2NC1=O)Nc1ccc(OC(F)(F)F)cc1 (stereo not given)	none (no result: GIRK2 act)
COC(=O)/C=C1\S/C(=N\Nc2nc(C)cc(C)n2)N(c2ccccc2)C1=O	AMPAR-TARP mod active (no result: GIRK2 act)
Cc1cccc(Cn2c(C3CC(=O)N(C(C)(C)C)C3)nc3ccccc32)c1 (stereo not given)	AMPAR-TARP mod active (no result: GIRK2 act)
CC(C)N1CCC(CNC(=O)Cc2ccc(F)cc2)CC1	none (no result: AMPAR-TARP mod)
Cn1c(=O)c2c(NCCc3ccc(S(N)(=O)=O)cc3)ccnc2n(C)c1=O	AMPAR-TARP mod active
CSc1ccccc1C(=O)N(C(=O)N1CCCCC1)c1ccc(Cl)cc1	none (no result: GIRK2 act)
COC(=O)c1ccc2c(=O)n(CCC(=O)N3CCOCC3)c(=S)[nH]c2c1	AMPAR-TARP mod active
NC(=O)CSc1nc(-c2ccccc2)c(N)s1	none
COc1ccc(NC(=O)Cn2cc(OC)c(=O)cc2CSc2nnnn2C)cc1OC	AMPAR-TARP mod active
NC(=O)C1CCN(C(=O)Cc2csc(NC(=O)c3ccc(=O)[nH]c3)n2)CC1	none
COc1cc(C)c(S(=O)(=O)N2CCN(c3cccc(C(F)(F)F)c3)CC2)cc1C	none (no result: GIRK2 act)
COC(=O)c1sccc1S(=O)(=O)N(CC(=O)Nc1ccccc1OC)c1ccccc1	none
CCOc1ccc2ccccc2c1C(=O)NCC(c1ccc(OC)cc1)N1CCOCC1 (stereo not given)	AMPAR-TARP mod active (no result: GIRK2 act)
CN(C)S(=O)(=O)N1CCC(COCc2ccc(Cl)cc2)CC1	AMPAR-TARP mod active
Cc1noc(C)c1S(=O)(=O)N1CCC(c2nnc(C3CC3)o2)CC1	none
O=C(CS(=O)(=O)Cc1ccccc1)N1CCN(c2nc3c(Cl)cccc3s2)CC1	AMPAR-TARP mod active
COc1ccc(CCC(=O)Nc2sc(SCC(N)=O)nc2-c2ccccc2)cc1	none
O=C(NCCOc1ccc2nnc(-c3ccccc3)n2n1)Nc1cccs1	AMPAR-TARP mod active
O=C(c1ccc(S(=O)(=O)N2CCOCC2)cc1)N(C(=O)N1CCCCC1)c1ccc(Cl)cc1	none (no result: GIRK2 act)
O=C(C1CC1c1ccc2c(c1)OCO2)N1CCNCC1 (stereo not given)	none
COc1cccc(-c2cc3ccc(OC(C)=O)cc3oc2=O)c1	none
COCC(=O)N1Cc2nn(-c3ccccc3C)c(-n3cccc3)c2C1	none
CC1=NN(c2ccccc2)C(=O)C1C(=O)c1sc(-c2ccccc2)nc1C (stereo not given)	none
CCOC(CNC(=O)C(=O)Nc1ccc(N2CCCS2(=O)=O)cc1)OCC	none (no result: GIRK2 act)
Cc1n[nH]c(C)c1S(=O)(=O)N1CCC(Cn2c(C)nc3ccccc32)CC1	none
COCCNC(=O)Cc1ccc(NC(=O)COc2ccc(C(C)(C)C)cc2)cc1	none (no result: AMPAR-TARP mod)
COc1ccc(NC(=O)NCCCn2nc(-c3ccc(OC)cc3)ccc2=O)cc1	none
COc1ccc(C)c2sc(N(CCN3CCOCC3)C(=O)c3ccc(C)cc3)nc12	none (no result: GIRK2 act)
CSc1ccccc1NC(=O)c1ccc(=O)n(Cc2ccccc2Cl)c1	AMPAR-TARP mod active
Cc1nnsc1C(=O)NCCn1ncc2c(N3CCCCCC3)ncnc21	none (no result: GIRK2 act)
Cc1cc(S(=O)(=O)NCc2ccc3c(c2)OCO3)c(C)cc1Br	none
Cc1c(C)n2c3c(=O)n(CC(N)=O)c(=O)n(C)c3nc2n1C(C)C	none
C#CCSc1ccnc2c1c(=O)n(C)c(=O)n2C	none (no result: GIRK2 act)
COC(=O)Cn1c(=O)c2c(nc3n(-c4cc(C)ccc4C)c(C)c(C)n23)n(C)c1=O	none (no result: GIRK2 act)
Cc1c(Cl)cccc1S(=O)(=O)N1CCC(Cn2c(C)nc3ccccc32)CC1	AMPAR-TARP mod active
CC(C)(C)NC(=O)NCCC1CCCCN1S(=O)(=O)c1ccccc1 (stereo not given)	AMPAR-TARP mod active (no result: GIRK2 act)
COc1cccc(CCNC(=O)CC2CCCCN2S(=O)(=O)c2ccc(Cl)cc2)c1 (stereo not given)	AMPAR-TARP mod active (no result: GIRK2 act)
O=C(Cc1csc(Nc2ccccc2)n1)NCCc1c[nH]c2ccccc12	AMPAR-TARP mod active
COc1ccccc1CNC(=O)CC1CCCCN1S(=O)(=O)c1ccc(Cl)cc1 (stereo not given)	none (no result: GIRK2 act)
CCOc1ccc(C(=O)NCC(c2ccc(F)cc2)N2CCOCC2)cc1OCC (stereo not given)	none (no result: GIRK2 act)
Cn1c(CC(C)(C)C)nc2ccccc21	none
Cc1onc(-c2ccccc2Cl)c1C(=O)NC1CCCCC1N1C(=O)CSC1=O (stereo not given)	none
CCNC(=O)CSc1nc(-c2ccccc2)c(NC(=O)C(C)(C)Oc2ccc(Cl)cc2)s1	AMPAR-TARP mod active
CN1CCN(n2c3c(c(SCC(=O)Nc4cccc5ccccc45)nc2=O)CCC3)CC1	none
CC(C)C(=O)N1CCc2ccc(NC(=O)/C=C/c3ccccc3)cc2C1	none
COc1ccccc1NC(=O)c1ccc(S(=O)(=O)c2ccc(Br)cc2)nc1	none (no result: AMPAR-TARP mod)
CCOC(=O)Cn1c(=O)c2c(nc3n2CCCN3c2ccc(Oc3ccccc3)cc2)n(C)c1=O	none (no result: GIRK2 act)
CC(C)Cc1cnc2c(c1SCC(=O)N(C(C)C)C(C)C)c(=O)n(C)c(=O)n2C	AMPAR-TARP mod active (no result: GIRK2 act)
CC(C)(C)c1cc(NC(=O)CCSc2ccccc2)n(CCO)n1	AMPAR-TARP mod active
COC(=O)c1ccc(CSc2c(CC(C)C)cnc3c2c(=O)n(C)c(=O)n3C)cc1	none (no result: GIRK2 act)
COc1cccc(C(CNC(=O)COc2ccc(C)cc2)N2CCOCC2)c1 (stereo not given)	none (no result: GIRK2 act)
O=C(Cn1c(CO)cnc1SCc1c(F)cccc1Cl)NC1CCCC1	AMPAR-TARP mod active
COc1cc(C(=O)NCC(c2ccc(C)cc2)N(C)C)cc(OC)c1OC (stereo not given)	none
CCc1ccc(NCc2cc3cc(OC)c(OC)cc3n(CC(=O)Nc3ccccc3)c2=O)cc1	none (no result: GIRK2 act)
CCN(C(=O)Cn1cc(-c2ccc(C)cc2)c(N2CCOCC2)n1)c1cccc(C)c1	none (no result: AMPAR-TARP mod)
Cn1nc(-c2ccc(NS(=O)(=O)c3cccc([N+](=O)[O-])c3)cc2)ccc1=O	none
COc1cc(OC)c(NC(=O)NCCNc2nc(C)cc(N3CCCCC3)n2)cc1Cl	AMPAR-TARP mod active
CCOC(=O)CC(=O)CSc1ccnc2c1c(=O)n(C)c(=O)n2C	none
O=C(C1CCC(Cn2c(=S)[nH]c3ccccc3c2=O)CC1)N1CCN(Cc2ccccc2)CC1 (stereo not given)	none
O=C(NCc1ccccc1Cl)C(=O)NCC1CCN(C(=O)COc2ccccc2)CC1	none
CCCS(=O)(=O)N1CCCc2cc(NC(=O)NCCCc3ccccc3)ccc21	AMPAR-TARP mod active
COc1ccc(NC(=O)Cc2csc(Nc3ccc(F)cc3)n2)cc1OC	none
O=S(=O)(c1ccc(F)cc1F)N1CCN(Cc2nc(-c3cccs3)cs2)CC1	none
COc1ccc(C(=O)N(CCc2ccccc2)Cc2ccccn2)c(OC)c1OC	none
Cc1ccc(C(CNC(=O)c2cccs2)N2CCOCC2)cc1 (stereo not given)	none
COC(=O)Nc1nc(CC(=O)NCCc2c[nH]c3ccccc23)cs1	none (no result: AMPAR-TARP mod)
O=C(NCC(O)(c1ccccc1)C(F)(F)F)C1COc2ccccc2O1 (stereo not given)	none
